Screening data as filed in PubChem.
Cav32 inh: inhibitors of human Cav3.2 T-type calcium channel; O95180; Cav3.2-expressing cells, Fluo-4 calcium fluorescence FDSS; stronger effect = lower value; B-score at 10 µM; 100,000 tested, 4% active; AID 449739;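 active = single-dose well whose peak fluorescence ratio is a statistical outlier from its plate by either plate-standardised score or position-corrected B-score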
CYP2C19 activ: increases human CYP2C19 enzyme activity; activation factor at 5 µM; 96,000 tested, under 10 active; recombinant CYP2C19, luciferin-H EGE luminescence; stronger effect = higher value; 0 = fully inhibited enzyme, 1 = untreated enzyme; AID 1025;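 active = activation factor of at least 2 at 5 µM in the primary screen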;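 also: 0 = wells with 2.5 mM tranylcypromine and 1 = vehicle-only wells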
CYP2C9 inhib: inhibitors of human CYP2C9 | P11712 | CYP2C9 Supersomes, luciferin-H conversion, luminescence | inhibition, % at 5 µM | 96,000 tested, 20% active | AID 777;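 active = blocking of liver enzyme CYP2C9 beyond about 50% at 5 µM, limit read from the data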
Target sequence (P11712 whole entry, looked up): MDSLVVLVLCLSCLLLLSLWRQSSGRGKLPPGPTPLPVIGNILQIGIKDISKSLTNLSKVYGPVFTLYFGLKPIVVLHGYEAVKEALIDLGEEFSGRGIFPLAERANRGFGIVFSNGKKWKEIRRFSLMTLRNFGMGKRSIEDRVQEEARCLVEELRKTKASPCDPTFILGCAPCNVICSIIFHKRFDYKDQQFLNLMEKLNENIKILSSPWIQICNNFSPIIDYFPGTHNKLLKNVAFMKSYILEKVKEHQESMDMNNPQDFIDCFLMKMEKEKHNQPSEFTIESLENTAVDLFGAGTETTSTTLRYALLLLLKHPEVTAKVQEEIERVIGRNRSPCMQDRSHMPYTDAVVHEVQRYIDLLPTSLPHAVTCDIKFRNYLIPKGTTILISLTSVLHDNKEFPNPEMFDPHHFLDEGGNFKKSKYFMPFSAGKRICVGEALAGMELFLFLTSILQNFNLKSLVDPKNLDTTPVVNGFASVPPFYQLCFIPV
CYP2C19 inhib: inhibitors of human CYP2C19; P33261; CYP2C19 Supersomes, luciferin-H EGE luminescence, 30 min; inhibition, % at 5 µM; 96,000 tested, 21% active; AID 778;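 active = CYP2C19 inhibition above a set limit at 5 µM in the primary screen, cut at about 50% in these data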;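 also: plate controls were negative control wells for no effect and 2.5 mM tranylcypromine positive control for full effect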
CYP2C9 activ: CYP2C9 (human) activation | P11712 | recombinant CYP2C9, luciferin-H conversion, luminescence; stronger effect = higher value; factor 1 = untreated enzyme, 0 = blocked | activation factor at 5 µM | 96,000 tested, 1.4% active;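 active = activation factor of 2 or more for CYP2C9 at a 5 µM dose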;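 also: 0 = sulfaphenazole-blocked wells and 1 = vehicle-only wells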
* hit, by the source's call; nt = no result shown. Shown are actives, neighbours in structure and some others; about 27% of the full set was active somewhere.

SMILES	Cav32 inh	CYP2C19 activ	CYP2C9 inhib	CYP2C19 inhib	CYP2C9 activ
C=CCn1c(SCc2nc3ccccc3nc2C)nnc1-c1ccoc1C	-0.5	0	-39	95*	1.4
COc1ccc2[nH]c3c(=O)n(CCCCC(=O)N4CCCC4)c(=S)[nH]c3c2c1	1.1	0.7	60*	31	0.4
O=c1c2ccccc2[nH]c(=S)n1CCCN1CCOCC1	nt	0.4	4	60*	1
Cc1sc(NC(=O)c2ccco2)c(CN2CCN(c3ccccn3)CC2)c1C	0.17	0.3	89*	65*	0.1
Cc1nc2ccc(S(=O)(=O)NCC(=O)N3CCCC(C)C3)cc2s1 (stereo not given)	0.53	0.7	-2	30	1
CC(=O)c1cnn(-c2cc(Oc3cccc(C)c3)ncn2)c1C	-0.25	0.5	47	49	0.5
CCOC(=O)C1CCN(Cc2ccc(Cl)c(Cl)c2)CC1	-0.37	0.6	51*	36	0.5
Cn1nnnc1SCC(=O)Nc1ccccc1N1CCOCC1	-0.24	0.8	9	24	0.9
CC1CCCC(NC(=O)c2ccc3c(=O)n(CC4CCCO4)c(=O)[nH]c3c2)C1C (stereo not given)	0.08	0.8	-9	18	1.1
CC1=NC(Nc2nc(C)c3ccccc3n2)=NC(C)(C)C1	-0.096	1	3	-2	1
Nc1nc(SCC(=O)NC2CCCCC2)[nH]c(=O)c1-c1ccccc1	-0.96	0.8	13	25	0.9
O=C(COc1ccc2c(c1)OCO2)NC12CC3CC(CC(C3)C1)C2	-2.8	0.1	75*	94*	0.3
CCOc1ccc(/C=C/C(=O)Nc2ccc(OC)cc2[N+](=O)[O-])cc1	-0.046	0.9	-145	10	2.4*
Cc1cccc(Cn2cnc3ccccc32)c1	-1	0.2	53*	84*	0.5
CCOc1ccc(NC(=O)c2cnc3scc(C)n3c2=O)cc1	2.5	1.1	-180	-13	2.8*
Cc1cc2c(cc(C(=O)N3CCC(C(=O)N4CCCC4)CC3)n2Cc2c(F)cccc2Cl)o1	-2.3	0	78*	96*	0.2
CC1(C)Cc2c(c(-c3ccccc3)nc(N3CCCC3)c2C(N)=O)CO1	0.15	1.1	-12	-11	1.1
CCCS(=O)(=O)c1c(S(=O)(=O)CCC)c2c(N)cccn2c1C(=O)c1ccc(Br)cc1	-1.7	nt	nt	nt	nt
Cc1nnc(SCC(=O)NCc2ccc(Cl)cc2)[nH]c1=O	0.49	1.1	17	-8	0.8
COCCCn1c(C2CCCCC2)nc2oc3cc(OC)ccc3c(=O)c2c1=O	2.3	0.5	70*	52*	0.3
COc1ccc(CCn2c(=S)[nH]c3cc(C(=O)NCc4ccco4)ccc3c2=O)cc1OC	nt	0.6	60*	42	0.4
CC(C)[C@H](NC(=O)c1ccccc1)C(=O)OCC(=O)c1ccc2c(c1)NC(=O)CO2	0.17	0.5	40	52*	0.6
COC(=O)c1ccccc1NC(=O)CSc1nnc(COc2cccc(OC)c2)n1C	-0.72	0.7	25	32	0.8
O=C(CCCCCn1c(=S)[nH]c2cc3c(cc2c1=O)OCO3)N1CCN(C(=O)c2ccco2)CC1	0.3	0.8	64*	18	0.4
O=C(Nc1ccc(S(=O)(=O)NCc2ccccc2)cc1)c1ccc(Br)o1	-0.27	nt	nt	nt	nt
SMILES	Cav32 inh	CYP2C19 activ	CYP2C9 inhib	CYP2C19 inhib	CYP2C9 activ
Cc1cccc(-n2cnc(C(=O)N/N=C/c3ccccc3)c2)n1	1.2	1	9	-3	0.9
N#CCCCn1c(-c2ccccc2)noc1=O	0.78	0.8	-18	22	1.2
Cc1cc(C)cc(-n2c(C)cc(/C=N/NC(=O)c3cccc([N+](=O)[O-])c3C)c2C)c1	-2.5	0.8	53*	22	0.5
O=c1oc(-c2cccs2)nc2sc3c(c12)CCCC3	0.11	0.8	64*	20	0.4
Cc1nc(-c2ccccc2)sc1-c1n[nH]c(=S)n1C	0.75	0.9	15	9	0.8
CCCN(CCC)c1nc2ccccc2nc1C(C#N)C(=O)OC(C)COC (stereo not given)	-7.7*	nt	nt	nt	nt
CCCCc1ccc(-c2nc(NC(=O)C3C4CCC(O4)C3C(=O)O)sc2C)cc1 (stereo not given)	-0.73	0.9	-8	6	1.1
O=C(c1c(F)cccc1F)N1CCC(O)(c2cccnc2)CC1	-0.026	0.7	21	32	0.8
O=C(Nc1ccc2c(c1)OCCO2)C1CCCN(S(=O)(=O)c2cccnc2)C1 (stereo not given)	1.4	1	7	-1	0.9
Cc1ccccc1-n1cnc2cc(NCc3cccs3)ccc21	-3.5	0.5	27	54*	0.7
